Compound activity deposited in PubChem by National Center for Advancing Translational Sciences (NCATS).
Cycloheximide cs: affects cycloheximide protein synthesis inhibition readout, counter-screen | cell reporter, cycloheximide protein synthesis inhibition counterscreen | max response, % | 300,000 tested, 12% active; in the data active = max response mostly above about 13%, no sharp cut-off; inactive = mostly below about 14%; also: read at 38.3 µM for the half of the compounds with a filed dose; 0% is about no effect
VACV mCherry inh: inhibitors of vaccinia virus infection (mCherry reporter signal). Vaccinia virus mCherry reporter infection, fluorescence. Potency, µM (series often up to 36.5 µM), without a hit: at the top dose activity change, negative = inhibition, usual class: inhibitors. 310,000 tested, 0.63% active; calls by dose curve; tested in A549 cells; also: potency is read from the fitted curve at half-maximal effect; % is scaled to controls: 0 for no effect and ±100 for the full control effect; nearly all actives have a fitted effect of over 35% in size
Shiga inhibitor: Shiga toxin inhibition; Vero cells, Shiga toxin protein synthesis inhibition reporter; inhibition, % at 38.7 µM; 290,000 tested, 9.2% active; in the data active = inhibition mostly above about 28%, no sharp cut-off; inactive = mostly below about 43%; also: 0% is about no effect
Lassa entry inh: Lassa virus entry inhibition; Lassa virus pseudotype entry inhibition, cell reporter; Potency, µM (series often up to 37.9 µM), inactives show at the highest dose activity change, negative = inhibition, actives largely listed as inhibitors; 300,000 tested, 1.2% active; AID 540256; calls by dose curve; tested in HEK293 cells; also: potency is read from the fitted curve at half-maximal effect; % is scaled to controls: 0 for no effect and ±100 for the full control effect; nearly all actives have a fitted effect of over 50% in size
Vaccinia Venus: inhibitors of vaccinia virus (Venus reporter) | Vaccinia virus Venus reporter expression, fluorescence | Potency, µM (top dose mostly 36.5 µM), for inactives: at the top dose activity change, negative = inhibition, usual class: inhibitors | 330,000 tested, 0.46% active | AID 720580; calls by dose curve; tested in A549 cells; also: potency is read from the fitted curve at half-maximal effect; % is scaled to controls: 0 for no effect and ±100 for the full control effect; nearly all actives have a fitted effect of over 30% in size
Marburg entry inh: inhibitors of Marburg virus binding or cell entry; Marburg virus pseudotyped entry inhibition, cell reporter; Potency, µM (highest dose often 37.8 µM), for the others: top-dose activity change, negative = inhibition, usual class: inhibitors; 300,000 tested, 1.8% active; AID 540276; calls by dose curve; tested in HEK293 cells; also: potency is read from the fitted curve at half-maximal effect; % is scaled to controls: 0 for no effect and ±100 for the full control effect
* = called active by the depositor; i = inactive; ? = inconclusive; . = not tested or not shown; [ ] = another dose, or the depositor's remark. Shown is part of a subset that was picked to be rich in hits.

SMILES	Cycloheximide cs	VACV mCherry inh	Shiga inhibitor	Lassa entry inh	Vaccinia Venus	Marburg entry inh
CCC(=O)Nc1ccc(N2CCCCC2)cc1	37.1*	i	65.1	14.2%	-2.5%	16.8%
COC(=O)c1ccccc1NC(=O)c1ncoc1-c1ccco1	.	-25.9%	.	2.5%[46.1 µM]	?	.
CC[C@H](C)[C@H](NC(=O)[C@@H](NC(=O)CNC(=O)[C@@H](N)CC(C)C)[C@@H](C)O)C(=O)N1CCC[C@H]1C(=O)NCC(=O)O	0.2	.	-7.9	.	.	.
CC(=C/C(=O)O)/C=C/c1ccc(Cl)o1	50.3*	-21.1%	78.1*	3.6%	-13.3%	-3.6%
O=C(O)c1cc(N=Nc2ccc(-c3ccc(N=Nc4ccc(O)c(C(=O)O)c4)cc3)cc2)ccc1O	12.2	.	26.4*	.	.	.
COC(=O)CC=C1c2ccccc2OC[C@@H](OC)[C@H]1C	.	.	.	.	.	2.4%[14.2 µM]
O=C(NCCOc1ccccc1)c1cc([N+](=O)[O-])ccc1N1CCOCC1	.	-8.6%	.	-18.9%	-22.4%	?
Cc1cc(N2CCN(C(=O)Nc3ccccc3C#N)CC2)c2ccccc2n1	0.7	.	-1.1	.	.	.
C#CC[N+]1(CC#Cc2ccccc2)CCCCC1	-5.1	-16.6%	1.1	-1.6%	-9.1%	18.9%[46.1 µM]
Cc1ccc(NC(=O)c2c(C(F)(F)F)nn(C)c2SCc2ccc(Cl)cc2)cc1C	22.1*	.	46.0*	7.1%	.	?
O=C(Nc1ccc(-c2csc(Nc3ccccc3)n2)cc1)c1ccccc1	2.0	?	15.8	.	?	.
CC(c1ccon1)N(C)C(=O)CCc1nnc(C2(c3ccc(Cl)cc3)CCC2)o1 (centres undefined)	21.3*	.	47.9*	.	.	.
Nc1nc(SCc2ccc(F)cc2)n[nH]1	9.3	.	.	.	.	.
NC1=NC(=O)C2N=CN(COCCO)C2=N1 (centres undefined)	.	.	.	.	.	4.3%
CCCOc1ccc(CNC(=O)Cc2cccs2)cc1	45.8*	.	108.1*	.	.	.
Cc1ccc(-n2ncc(C(=O)NCc3cccs3)c2C2CCN(C(=O)OC(C)(C)C)CC2)cc1	.	-12.1%	.	?	-16.7%	.
C=CCn1c(NC(=O)c2ccc(C)cc2)nc2ccccc21	15.6*	?	41.6	?	-8.4%	?
Cc1ccc(Cn2cccc(NC(=O)c3ccco3)c2=O)cc1	36.9*	-25.4%	91.9*	?	-19.7%	15.0%[46.1 µM]
O=C(Nc1cccc(-c2cnc3ccccc3n2)c1)c1ccco1	55.3*	-10.7%	100.2*	1.2%	-22.6%	?
C/C(CC(=O)Nc1ccc(N(C)C)cc1)=N\NC(=O)c1cnccn1	23.4*	i	63.4*	18.3%	-15.3%	?
COc1ccccc1C(=O)Nc1nnc([C@@H]2C[C@H](O)[C@@H](CO)O2)s1	.	i	.	.	-21.0%	.
Nc1n[nH]c(N)c1N=Nc1ccc(Cl)cc1	47.4*	-27.0%	19.5	13.2%	?	?
NC(=O)c1nsc(C(=O)N(c2ccccc2)C(C(=O)NC2CCCCC2)c2ccc(O)cc2)c1N (centres undefined)	-2.4	-6.5%	-2.8	?	-23.0%	13.3%
O=C(Nc1ccc2c(c1)OCCO2)N1CCN(c2ccccc2)CC1	19.8*	.	47.4*	7.1%	.	-15.0%
Cc1cccc(C(=O)Nc2ccc3c(c2)nc(C)n3C)c1	38.9*	-12.9%	41.0*	?	-3.5%	?
SMILES	Cycloheximide cs	VACV mCherry inh	Shiga inhibitor	Lassa entry inh	Vaccinia Venus	Marburg entry inh
COc1cc(-c2oc3cc(O)cc(O)c3c(=O)c2O[C@@H]2O[C@H](CO)[C@@H](O)[C@H](O)[C@H]2O)cc(OC)c1O	-4.1	.	22.7	.	.	.
Cc1ccc2nc(SCC(=O)NCc3ccco3)[nH]c2c1	-3.0	.	-3.3	14.8%	.	-3.6%
O=C(NC(=S)Nc1ccccc1O)c1ccccc1Cl	43.9*	-5.0%	77.3*	-26.6%	-5.5%	?
Cc1c(C(=O)Nc2ccccc2[N+](=O)[O-])csc1-c1ccccc1	34.5*	?	96.9*	?	?	?
CCCCOC(=O)C1=C(C)NC2=C(C(=O)CCC2)C1c1cc(OC)ccc1OC (centres undefined)	-3.9	-4.9%	-1.2	0.6%	-0.3%	?
CC(C)C(=O)Nc1sc2c(c1C#N)CCCCC2	23.8*	.	61.8*	-1.2%	.	9.6%
CC(C)(C)c1ccc(Oc2ccc(NC(=O)c3cccs3)cn2)cc1	8.7	-16.6%	1.9	?	?	12.6µM*
CSc1n[nH]c(=O)n1-c1ccc(Cl)cc1	-0.4	i	-4.1	?	-11.3%	-3.8%
Cc1ccc(OCC(=O)N(Cc2ccco2)c2ccccn2)cc1	.	-3.3%	.	13.6%[46.1 µM]	-3.7%	0.3%[46.1 µM]
CCn1c2ccccc2c2nnc(SCCN3CCOCC3)nc21	-0.9	.	.	.	.	.
COc1cccc(C(=O)NCc2nc(-c3ccccc3)no2)c1OC	.	i	.	3.7%[46.1 µM]	-0.5%	?
CCN(CC(=O)Nc1ccc2c(c1)OCCO2)C(=O)c1cccc(OCC(C)C)c1	16.1*	-9.4%	31.9	-20.2%	-4.8%	29.0%
CCC(=O)N1CCC1(C)C(=O)Nc1cccc(OC)c1 (centres undefined)	.	38.8%	.	.	4.5%	.
Cc1cc(NC(=O)CSCC(=O)N(C)Cc2cccc(Cl)c2)no1	.	i	.	0.6%	-6.7%	5.0%
S=c1nc(-c2ccccc2)oc2c1CCCC2	59.6*	-11.7%	94.6*	?	-6.0%	-0.1%
Cc1c(Cl)cccc1NC(=O)CNC(=O)Cc1n[nH]c(=O)c2ccccc12	.	i	.	13.8%	-4.8%	11.5%
O=C(c1[nH]ncc1-c1ccccc1)C1CO1 (centres undefined)	-0.8	-5.6%[7.34 µM]	-4.4	-26.3%	-1.6%[7.34 µM]	-12.3%[46.1 µM]
Cc1ccc(C(=O)Cc2ccccc2)c(O)c1	.	-3.2%	.	16.8%[46.1 µM]	-7.3%	29.3%[46.1 µM]
O=C(NCCCN1CCOCC1)c1ccc(Br)cc1	8.6	.	29.5	9.5%	8.7%	?
CC(C)S(=O)(=O)c1csc(C(=O)NN)c1Cl	-2.1	-18.6%	10.3	4.6%	-15.5%	-3.6%
O=C1CC[C@@H](OCc2ccccc2)CCN1CC[C@H](Sc1ccccc1)c1ccccc1	10.7*	i	15.4	.	-11.3%	.
O=C(O)CCc1cccc2ccccc12	.	28.0%	.	.	-2.7%	.
CC1(C)Cc2c(cnn2-c2ccc(F)cc2)C(NC(=O)C2=NNC(=O)CC2)C1 (centres undefined)	28.5*	-15.7%[7.34 µM]	39.4*	.	-7.3%[7.34 µM]	.
CCn1nnc(NC(=O)Cc2ccc(Cl)cc2)n1	7.8	-0.4%	27.2	?	-4.6%	-1.6%
Cc1ccc(NC(=O)Cn2cccc2C2=NC(c3ccccc3)CO2)cc1C (centres undefined)	-2.1	?	18.1	-1.9%	-29.4%	?
Cc1nn(C)cc1/C=C/C(=O)c1ccccc1	27.9*	i	65.3*	29.1%	-15.2%	?
COc1ccc(C2C(C(=O)Nc3cccnc3)=C(C)Nc3nc(SCc4ccccc4)nn32)cc1 (centres undefined)	.	0.5%	.	8.1%[46.1 µM]	3.3%	-14.9%[46.1 µM]
O/N=C\c1ccc(-c2ccccc2)o1	21.3*	-14.2%	92.5*	21.5%	-4.1%	?
CCn1c(SCC(=O)OC)nnc1-c1c[nH]c2ccccc12	-0.4	-0.2%	-8.5	4.9%[46.1 µM]	1.7%	8.5%[46.1 µM]
